Reference: the supplement of paper PMC11732987, “Enantioselective OTUD7B fragment discovery through chemoproteomics screening and high-throughput optimisation” (Communications Chemistry, 2025)
Unmarked numbers belong to inactive results.

Tests used:
Test in all cases: log2 ratio of Biotin-Ahx-Ub-VS probe labelling (fragment/DMSO); higher = less target engagement (more negative = stronger competition), active = hit call of the paper (q ≤ 0.05, log2 ratio ≤ -1)
Settings in all cases: compound concentration: 200 uM; treatment time: 3 h
USP34 = USP34 (UniProt Q70CQ2)
Summary of the method: (§1)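 In triplicate, 495 µg of HEK293T lysate per sample was incubated with fragment at 200 µM or vehicle for 3 h. Biotin-Ahx-Ub-VS was then added to 0.5 µM final for 1 h, and labelled DUBs were captured with NeutrAvidin, digested with LysC and trypsin, and measured by diaPASEF LC-MS/MS. Data are average log2 fragment/vehicle ratios by unpaired t-test from global-median-normalised Spectronaut label-free quantities, restricted to proteins with ≥2 unique peptides.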

USP36 = biological target: T1, USP36 (UniProt Q9P275)
T1 sequence (whole entry): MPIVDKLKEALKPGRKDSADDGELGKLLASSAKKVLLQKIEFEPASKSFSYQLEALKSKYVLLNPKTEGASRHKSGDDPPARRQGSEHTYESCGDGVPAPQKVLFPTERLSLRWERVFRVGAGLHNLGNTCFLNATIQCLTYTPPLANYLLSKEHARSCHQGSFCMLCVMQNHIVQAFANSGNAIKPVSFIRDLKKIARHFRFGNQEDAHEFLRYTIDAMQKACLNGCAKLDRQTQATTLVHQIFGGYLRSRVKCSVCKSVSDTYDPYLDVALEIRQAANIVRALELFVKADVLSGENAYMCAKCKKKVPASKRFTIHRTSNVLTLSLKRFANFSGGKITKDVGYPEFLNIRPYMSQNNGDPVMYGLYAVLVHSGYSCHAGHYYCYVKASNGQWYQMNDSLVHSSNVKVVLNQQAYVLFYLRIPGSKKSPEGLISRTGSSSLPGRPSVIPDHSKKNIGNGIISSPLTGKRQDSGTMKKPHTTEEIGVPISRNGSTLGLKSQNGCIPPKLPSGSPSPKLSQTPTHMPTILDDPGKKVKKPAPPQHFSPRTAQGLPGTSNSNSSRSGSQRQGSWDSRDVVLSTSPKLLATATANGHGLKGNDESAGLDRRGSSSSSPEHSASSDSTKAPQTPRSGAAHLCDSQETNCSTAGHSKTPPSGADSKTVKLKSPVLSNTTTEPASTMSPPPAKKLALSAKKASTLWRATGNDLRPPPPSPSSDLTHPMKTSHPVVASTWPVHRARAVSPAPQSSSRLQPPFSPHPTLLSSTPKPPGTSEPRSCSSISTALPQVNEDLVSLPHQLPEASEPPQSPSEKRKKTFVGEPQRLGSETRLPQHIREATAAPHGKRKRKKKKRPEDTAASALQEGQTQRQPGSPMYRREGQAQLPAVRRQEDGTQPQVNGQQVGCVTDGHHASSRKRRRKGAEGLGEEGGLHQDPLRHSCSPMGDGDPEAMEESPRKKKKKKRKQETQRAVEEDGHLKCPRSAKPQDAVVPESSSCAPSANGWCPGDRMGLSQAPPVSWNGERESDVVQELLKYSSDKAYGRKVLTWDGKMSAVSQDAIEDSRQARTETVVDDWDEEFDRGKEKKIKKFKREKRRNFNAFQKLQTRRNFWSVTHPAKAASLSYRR
Summary of the method: as §1

USP38 = biological target: T2, USP38 (UniProt Q8NB14)
T2 sequence (whole entry): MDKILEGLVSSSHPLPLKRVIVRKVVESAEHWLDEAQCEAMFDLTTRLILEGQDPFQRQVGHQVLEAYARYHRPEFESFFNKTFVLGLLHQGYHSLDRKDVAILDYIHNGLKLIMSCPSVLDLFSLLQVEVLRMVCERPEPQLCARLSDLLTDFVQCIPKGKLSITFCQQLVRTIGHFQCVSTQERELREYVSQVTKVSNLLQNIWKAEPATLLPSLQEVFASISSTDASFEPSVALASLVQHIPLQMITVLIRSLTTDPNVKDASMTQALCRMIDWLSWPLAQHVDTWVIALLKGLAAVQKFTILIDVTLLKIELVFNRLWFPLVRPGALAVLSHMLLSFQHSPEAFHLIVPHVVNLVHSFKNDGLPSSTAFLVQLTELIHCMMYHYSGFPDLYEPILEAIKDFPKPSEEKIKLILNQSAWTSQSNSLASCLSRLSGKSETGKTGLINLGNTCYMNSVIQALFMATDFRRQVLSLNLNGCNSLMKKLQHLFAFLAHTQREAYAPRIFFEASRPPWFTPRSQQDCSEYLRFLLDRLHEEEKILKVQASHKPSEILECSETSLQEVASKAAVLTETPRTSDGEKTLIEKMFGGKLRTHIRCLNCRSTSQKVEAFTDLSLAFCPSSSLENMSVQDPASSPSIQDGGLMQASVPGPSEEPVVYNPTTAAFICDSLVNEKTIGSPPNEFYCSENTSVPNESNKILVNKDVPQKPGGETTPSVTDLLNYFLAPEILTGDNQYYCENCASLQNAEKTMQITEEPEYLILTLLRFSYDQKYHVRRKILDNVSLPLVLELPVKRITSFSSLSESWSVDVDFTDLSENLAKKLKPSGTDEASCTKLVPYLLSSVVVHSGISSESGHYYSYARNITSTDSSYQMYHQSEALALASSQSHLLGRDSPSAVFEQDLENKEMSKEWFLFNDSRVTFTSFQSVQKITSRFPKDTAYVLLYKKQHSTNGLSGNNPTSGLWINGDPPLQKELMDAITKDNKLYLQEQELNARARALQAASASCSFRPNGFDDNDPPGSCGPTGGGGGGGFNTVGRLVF
Summary of the method: as §1

USP39 = biological target: T3, USP39 (UniProt Q53GS9)
T3 sequence (whole entry): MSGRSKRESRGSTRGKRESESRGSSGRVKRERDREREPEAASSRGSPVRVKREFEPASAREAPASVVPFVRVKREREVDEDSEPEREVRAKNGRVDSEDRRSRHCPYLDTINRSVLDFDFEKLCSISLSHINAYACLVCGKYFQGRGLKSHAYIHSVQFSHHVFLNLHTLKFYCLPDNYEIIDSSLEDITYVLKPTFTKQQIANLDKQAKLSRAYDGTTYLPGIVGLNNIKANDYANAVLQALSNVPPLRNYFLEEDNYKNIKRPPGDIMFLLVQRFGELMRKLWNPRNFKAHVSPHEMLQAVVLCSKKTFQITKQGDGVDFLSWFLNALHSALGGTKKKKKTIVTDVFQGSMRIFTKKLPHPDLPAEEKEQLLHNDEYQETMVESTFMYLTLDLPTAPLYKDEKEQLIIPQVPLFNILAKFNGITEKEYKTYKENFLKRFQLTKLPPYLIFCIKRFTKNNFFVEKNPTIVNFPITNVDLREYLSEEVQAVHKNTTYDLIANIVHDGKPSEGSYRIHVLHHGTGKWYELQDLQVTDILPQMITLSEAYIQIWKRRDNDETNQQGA
Summary of the method: as §1

USP4 = biological target: T4, USP4 (UniProt Q13107)
T4 sequence (whole entry): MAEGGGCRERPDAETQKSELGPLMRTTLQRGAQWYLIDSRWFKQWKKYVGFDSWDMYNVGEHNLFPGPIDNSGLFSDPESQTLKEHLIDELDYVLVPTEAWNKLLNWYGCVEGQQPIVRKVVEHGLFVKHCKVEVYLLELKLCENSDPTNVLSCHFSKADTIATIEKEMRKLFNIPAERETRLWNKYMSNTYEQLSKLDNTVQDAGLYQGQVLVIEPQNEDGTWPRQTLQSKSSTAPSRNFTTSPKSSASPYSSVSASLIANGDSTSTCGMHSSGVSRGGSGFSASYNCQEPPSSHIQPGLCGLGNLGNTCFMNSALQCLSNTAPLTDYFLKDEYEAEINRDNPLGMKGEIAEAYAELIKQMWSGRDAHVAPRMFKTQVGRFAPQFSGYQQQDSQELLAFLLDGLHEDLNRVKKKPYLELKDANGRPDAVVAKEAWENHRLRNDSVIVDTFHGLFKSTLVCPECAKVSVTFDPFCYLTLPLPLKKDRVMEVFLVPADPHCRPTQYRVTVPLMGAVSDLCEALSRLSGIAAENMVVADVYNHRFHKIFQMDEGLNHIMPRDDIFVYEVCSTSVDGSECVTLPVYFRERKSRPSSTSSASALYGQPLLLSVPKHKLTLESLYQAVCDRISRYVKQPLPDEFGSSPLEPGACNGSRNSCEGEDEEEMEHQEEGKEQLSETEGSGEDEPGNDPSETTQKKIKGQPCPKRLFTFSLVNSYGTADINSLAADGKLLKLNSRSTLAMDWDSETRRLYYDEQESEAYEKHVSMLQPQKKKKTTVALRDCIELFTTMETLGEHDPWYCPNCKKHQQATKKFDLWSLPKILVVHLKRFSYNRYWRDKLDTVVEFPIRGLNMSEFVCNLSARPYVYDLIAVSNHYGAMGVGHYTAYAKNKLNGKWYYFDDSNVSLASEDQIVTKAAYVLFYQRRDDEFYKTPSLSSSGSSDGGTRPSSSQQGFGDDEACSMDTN
Summary of the method: as §1

Sequence of USP34 (Q70CQ2 whole entry, the tested form may be a part): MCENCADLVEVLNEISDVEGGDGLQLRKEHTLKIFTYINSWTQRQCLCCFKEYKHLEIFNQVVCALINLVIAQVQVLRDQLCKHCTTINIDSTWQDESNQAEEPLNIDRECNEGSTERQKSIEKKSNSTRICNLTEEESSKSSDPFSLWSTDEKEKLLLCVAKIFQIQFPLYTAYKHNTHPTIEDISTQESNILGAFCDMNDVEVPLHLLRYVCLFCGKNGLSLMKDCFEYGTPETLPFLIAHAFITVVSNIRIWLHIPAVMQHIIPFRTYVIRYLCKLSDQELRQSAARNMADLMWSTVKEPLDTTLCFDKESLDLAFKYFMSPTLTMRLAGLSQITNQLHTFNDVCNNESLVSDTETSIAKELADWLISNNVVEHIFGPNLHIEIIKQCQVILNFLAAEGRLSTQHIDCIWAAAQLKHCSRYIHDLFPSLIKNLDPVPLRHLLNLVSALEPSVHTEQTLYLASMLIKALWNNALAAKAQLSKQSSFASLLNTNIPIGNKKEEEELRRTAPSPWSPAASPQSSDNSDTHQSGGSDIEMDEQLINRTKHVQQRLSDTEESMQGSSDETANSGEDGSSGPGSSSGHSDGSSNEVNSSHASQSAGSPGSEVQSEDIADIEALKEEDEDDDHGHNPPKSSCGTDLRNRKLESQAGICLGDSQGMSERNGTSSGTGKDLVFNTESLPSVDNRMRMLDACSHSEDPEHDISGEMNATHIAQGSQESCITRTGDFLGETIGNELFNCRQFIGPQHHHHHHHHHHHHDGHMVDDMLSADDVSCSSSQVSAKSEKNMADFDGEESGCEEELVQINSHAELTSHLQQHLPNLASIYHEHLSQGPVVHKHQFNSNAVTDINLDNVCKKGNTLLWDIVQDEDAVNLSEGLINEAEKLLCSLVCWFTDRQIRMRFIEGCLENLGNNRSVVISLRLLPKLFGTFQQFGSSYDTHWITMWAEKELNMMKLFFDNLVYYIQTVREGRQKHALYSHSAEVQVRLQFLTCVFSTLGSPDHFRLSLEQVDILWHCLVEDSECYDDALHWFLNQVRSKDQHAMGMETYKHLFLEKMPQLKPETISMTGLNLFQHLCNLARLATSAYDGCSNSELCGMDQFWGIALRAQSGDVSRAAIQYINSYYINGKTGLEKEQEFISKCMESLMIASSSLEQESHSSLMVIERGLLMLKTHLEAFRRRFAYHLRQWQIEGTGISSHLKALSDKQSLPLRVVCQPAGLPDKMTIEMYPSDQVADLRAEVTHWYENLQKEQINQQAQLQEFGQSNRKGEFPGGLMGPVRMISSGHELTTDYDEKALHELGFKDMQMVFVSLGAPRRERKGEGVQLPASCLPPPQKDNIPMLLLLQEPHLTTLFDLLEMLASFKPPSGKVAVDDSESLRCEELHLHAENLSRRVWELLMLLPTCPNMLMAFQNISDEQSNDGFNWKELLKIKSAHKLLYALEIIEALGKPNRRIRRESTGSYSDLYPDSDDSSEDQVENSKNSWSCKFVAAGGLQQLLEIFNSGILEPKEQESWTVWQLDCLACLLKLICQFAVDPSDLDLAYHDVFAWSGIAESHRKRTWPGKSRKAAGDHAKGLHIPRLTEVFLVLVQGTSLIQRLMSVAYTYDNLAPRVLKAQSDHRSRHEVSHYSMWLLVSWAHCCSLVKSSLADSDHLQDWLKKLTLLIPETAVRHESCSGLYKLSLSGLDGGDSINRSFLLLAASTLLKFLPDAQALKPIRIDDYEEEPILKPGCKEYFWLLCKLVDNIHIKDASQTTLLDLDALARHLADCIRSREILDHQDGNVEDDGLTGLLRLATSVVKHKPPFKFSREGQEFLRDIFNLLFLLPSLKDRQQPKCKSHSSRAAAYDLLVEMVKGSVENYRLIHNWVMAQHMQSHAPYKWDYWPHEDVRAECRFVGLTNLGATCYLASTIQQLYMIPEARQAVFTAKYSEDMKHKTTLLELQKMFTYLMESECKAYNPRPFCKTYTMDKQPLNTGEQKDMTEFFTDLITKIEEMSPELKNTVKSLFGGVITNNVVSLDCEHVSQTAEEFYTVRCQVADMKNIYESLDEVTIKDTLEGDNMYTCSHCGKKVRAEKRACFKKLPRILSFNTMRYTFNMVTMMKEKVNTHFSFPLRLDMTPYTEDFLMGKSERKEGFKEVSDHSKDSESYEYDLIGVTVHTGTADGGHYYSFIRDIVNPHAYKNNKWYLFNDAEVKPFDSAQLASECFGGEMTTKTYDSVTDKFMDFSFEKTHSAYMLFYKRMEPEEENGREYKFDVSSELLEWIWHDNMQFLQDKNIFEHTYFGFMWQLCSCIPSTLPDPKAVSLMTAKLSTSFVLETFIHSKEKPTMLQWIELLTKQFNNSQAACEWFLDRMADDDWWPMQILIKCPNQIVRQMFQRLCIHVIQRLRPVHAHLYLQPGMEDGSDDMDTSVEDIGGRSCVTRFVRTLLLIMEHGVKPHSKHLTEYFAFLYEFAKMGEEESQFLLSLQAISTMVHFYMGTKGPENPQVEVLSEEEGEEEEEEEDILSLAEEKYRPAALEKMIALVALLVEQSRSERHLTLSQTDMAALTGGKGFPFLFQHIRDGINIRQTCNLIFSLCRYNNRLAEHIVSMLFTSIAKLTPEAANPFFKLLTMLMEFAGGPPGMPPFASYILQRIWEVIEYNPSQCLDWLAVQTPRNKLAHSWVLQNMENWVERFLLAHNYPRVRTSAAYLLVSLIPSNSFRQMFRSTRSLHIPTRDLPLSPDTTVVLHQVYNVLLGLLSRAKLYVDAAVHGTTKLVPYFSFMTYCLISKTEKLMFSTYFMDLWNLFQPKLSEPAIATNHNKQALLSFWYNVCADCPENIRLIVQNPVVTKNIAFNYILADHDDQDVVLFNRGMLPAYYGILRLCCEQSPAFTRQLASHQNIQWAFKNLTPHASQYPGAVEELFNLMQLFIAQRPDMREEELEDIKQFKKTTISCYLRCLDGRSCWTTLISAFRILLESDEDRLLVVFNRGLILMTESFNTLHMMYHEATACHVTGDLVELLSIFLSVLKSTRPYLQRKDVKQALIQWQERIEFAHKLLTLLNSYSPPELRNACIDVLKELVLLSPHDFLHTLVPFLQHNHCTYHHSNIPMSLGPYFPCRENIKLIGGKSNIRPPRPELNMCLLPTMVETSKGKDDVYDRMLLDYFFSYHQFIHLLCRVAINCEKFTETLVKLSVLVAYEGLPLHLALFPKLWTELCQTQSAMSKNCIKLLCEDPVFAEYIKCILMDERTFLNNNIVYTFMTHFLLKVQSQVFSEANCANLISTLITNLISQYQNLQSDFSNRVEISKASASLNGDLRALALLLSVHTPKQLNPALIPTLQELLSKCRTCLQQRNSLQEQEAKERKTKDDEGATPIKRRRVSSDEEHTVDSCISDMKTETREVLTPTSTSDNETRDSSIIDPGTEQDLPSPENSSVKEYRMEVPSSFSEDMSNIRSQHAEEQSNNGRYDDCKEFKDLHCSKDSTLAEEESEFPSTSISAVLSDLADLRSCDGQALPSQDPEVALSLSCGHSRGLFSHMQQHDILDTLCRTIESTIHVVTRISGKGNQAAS

For `O=C(CCl)N1CC=C(c2c[nH]c3ccccc23)CC1`, which “log2 ratio of Biotin-Ahx-Ub-VS probe labelling” value (from here on “log2 ratio”) (USP34) is on record?
Its value is -0.9.

And the “log2 ratio” value (USP36)?
The value was 0.0858.

And the “log2 ratio” value (USP38)?
Its value is -0.476.

And the “log2 ratio” value (USP39)?
The value was 0.536.

And the “log2 ratio” value (USP4)?
The value was -1.2 (active).
